The values that follow come from PubChem BioAssay AID1851 (National Center for Advancing Translational Sciences (NCATS), 2009).

In all, about 16,000 compounds went through this assay and about 4,000 (25%) were called active. Not shown: some 26% with an inconclusive outcome. These entries were drawn from the full list. Unmarked numbers belong to inactive results. Calls follow the shape of the dose curve; as a rule, active = well fitted curve in the direction sought with a large enough effect; inconclusive = small, poorly fitted or top-dose-only effect, or effect the other way; inactive = no such curve, though single readings can be large or run the other way.
% is scaled to controls: 0 for no effect and ±100 for the full control effect.

This assay deals with Cytochrome P450 2C9 (Homo sapiens) (UniProt P11712). The assay can be described thus: Cytochrome panel assay with activity outcomes. The note with it: recombinant CYP, pro-luciferin dealkylation, luminescence, p450-cyp2c9; series mostly up to 57.1 µM.
Sequence of Cytochrome P450 2C9 (Homo sapiens) (P11712 whole entry, looked up): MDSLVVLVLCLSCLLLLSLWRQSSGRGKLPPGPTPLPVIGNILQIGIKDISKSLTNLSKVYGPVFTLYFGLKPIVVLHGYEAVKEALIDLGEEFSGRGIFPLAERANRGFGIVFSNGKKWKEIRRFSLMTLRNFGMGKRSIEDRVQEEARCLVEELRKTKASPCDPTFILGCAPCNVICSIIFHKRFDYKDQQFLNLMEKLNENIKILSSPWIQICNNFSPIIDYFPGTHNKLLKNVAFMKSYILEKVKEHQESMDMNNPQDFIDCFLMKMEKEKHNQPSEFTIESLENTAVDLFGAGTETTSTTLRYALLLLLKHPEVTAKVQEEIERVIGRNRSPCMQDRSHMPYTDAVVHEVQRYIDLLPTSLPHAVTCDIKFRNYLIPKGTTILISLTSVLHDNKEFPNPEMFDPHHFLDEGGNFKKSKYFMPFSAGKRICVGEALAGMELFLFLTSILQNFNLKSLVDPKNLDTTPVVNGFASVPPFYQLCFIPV
A word on the AC50: it is the midpoint of the concentration-response curve, whichever way the signal moves. For `CC1=C(C(=O)OCc2ccccc2)C(c2cccnc2)c2c(n(C)c(=O)n(C)c2=O)N1` (configuration not stated), the AC50 is 4.47 µM (active).
On the same count and under the same terms, the same measure for `O[C@@](CCN1CCCCC1)(c1ccccc1)C1CCCCC1`: “inactive”.
Same read-out and setting: with `COc1cccc(OC)c1OCCCN1CCOCC1` the entry was “inactive”.
In the case of `CCCCCCCCC(=O)NCc1cc(OC)c(O)cc1I`, the AC50 entry was “inactive”.
Still for that read-out and setting: the same measure for `CCC(C)C(NC(=O)OCc1ccccc1)C(=O)OCN1C(=O)c2ccccc2C1=O` (configuration not stated): 12.6 µM (active); for `COc1ccc(S(=O)(=O)N2CCN(CC(=O)Nc3cc(OC)cc(OC)c3)CC2)cc1`: “inactive”; for `Cc1ccc(N(C(C)C(=O)Nc2cc(Cl)ccc2Oc2ccccc2)S(C)(=O)=O)cc1` (configuration not stated): 6.31 µM (active).
As for `Cc1cc2c(=O)[nH]c(N)nc2nc1C`, the activity, negative = inhibition was 0.234% [at 11.4 µM].
For the molecule `O=C(O)[C@@H]1[C@@H](C(=O)NCc2ccncc2)[C@@H]2C=C[C@@H]1O2`, the activity, negative = inhibition was -12.4% [at 11.4 µM].
On the same count and under the same terms, with `CN1CCN(c2ncnc3ccc(-c4ccc5c(c4)OCO5)cc23)CC1` the figure was 14.7% [at 2.29 µM].
On to `CCCCCCCCCCCCCC(=O)O[C@H](CC(=O)O)C[N+](C)(C)C`, for which the AC50 entry was “inactive”.
Same read-out and setting: the same measure for `COC(=O)[C@@]1(Cc2ccc(F)cc2)[C@H]2c3cc(C(=O)N(C)C)n(Cc4ccc(Cl)c(C(F)(F)F)c4)c3C[C@H]2CN1C(=O)c1ccccc1`: 3.98 µM (active).
For the molecule `Cn1cccc1C(=O)N1CCC2(CCCN(c3cccc(-c4ccccc4)c3)C2)CC1`, the AC50 was 3.98 µM (active).
Turning to `COc1c(C)c2c(c(O)c1C/C=C(\C)CCC(=O)O)C(=O)OC2`, the AC50 entry is “inactive”.
As to `NC(=NCc1ccccc1)NC(=O)c1nc(Cl)c(N)nc1N`, the AC50 result is “inactive”.
Still for that read-out and setting: with `C#CCOC(=O)Nc1ccc(=O)n(Cc2c(Cl)cccc2Cl)c1` the figure was 1.58 µM (active); with `CCC(=O)NC(=S)N1CCN(c2ccc([N+](=O)[O-])cc2Cl)CC1`, “inactive”; with `Cc1nc2c(C(=O)NCc3ccc4c(c3)OCO4)c[nH]n2c(=O)c1Cc1ccccc1F`, 0.501 µM (active).
For the molecule `Nc1nc2c(ncn2[C@@H]2C=C[C@@H](CO)C2)c(=O)[nH]1`, the activity, negative = inhibition is 3.99% [at 11.4 µM].
As to `Cc1ccc(S(=O)(=O)NNc2ccccc2)cc1`, the AC50 is 8.91 µM (active).
Still for that read-out and setting: the same measure for `COC(=O)C1=C(C)C(c2ccc(OC)cc2)NC(=S)N1` (configuration not stated): 15.8 µM (active).
The same measure, in the same setting: with `NC(N)=NC(=O)c1nc(Cl)c(N2CCCCCC2)nc1N` the entry was “inactive”.
With `O=C1Nc2ccccc2/C1=N/c1sc2c(c1C(=O)NCCc1ccccc1)CCCC2`, the AC50 is 3.98 µM (active).
For the molecule `Cc1ccccc1-c1nc(NC2CCNCC2)c2ccccc2n1`, the activity, negative = inhibition is 10.8% [at 2.29 µM].
Turning to `COC(=O)C/C=C\[C@@H](C)[C@@H](/C=N\O[C@@H](C)c1cn([C@H]2COC[C@H]2O)nn1)OC`, the activity, negative = inhibition is -15.9% [at 11.4 µM].
On the same count and under the same terms, the same measure for `CO[C@H]1COC(=O)C/C=C\[C@@H](C)COC(=O)[C@@H](OCc2ccccc2)/C=C\[C@@H]1C`: -24.9% [at 11.4 µM].
Turning to `CCCn1c(=O)c2c(ncn2C)n(CCC)c1=O`, the AC50 result was “inactive”.
Consider `CC(C)NC(=O)N1CC2(CCN(S(=O)(=O)c3ccccc3)CC2)C1`, for which the AC50 entry is “inactive”.
Turning to `COC(=O)[C@H](C)[C@@H]1C[C@@]1(C)[C@@H](NC(=O)OCc1ccccc1)c1ccccc1`, the half-maximal activity concentration (AC50) was 5.01 µM (active).
Turning to `c1cncc(-c2cc(-c3cc(-c4cccnc4)n[nH]3)[nH]n2)c1`, the activity, negative = inhibition was 8.46% [at 11.4 µM].
On to `CS(=O)(=O)N1CCC2(CCCN(C(=O)Nc3cccc(F)c3)C2)CC1`, for which the AC50 result was “inactive”.
In the case of `CCCCCCCCSc1nnc(CSc2nc3nc(C)cc(C)n3n2)o1`, the concentration at half-maximal activity (AC50) was 17.8 µM (active).
Same read-out and setting: the same measure for `CC(C)CN1CCC2(CC1)CCN(C(=O)c1cccc(F)c1)CC2`: “inactive”.
With `CC(=O)OC[C@@H]1O[C@@H](O/N=C2/C[C@@H](O)[C@@H](O)[C@@H]3[C@@H]4C(=O)N(C(C)(C)C)C(=O)[C@H]4CC[C@H]23)[C@H](OC(C)=O)[C@H](OC(C)=O)[C@@H]1OC(C)=O`, the activity, negative = inhibition is 2.66% [at 11.4 µM].
`CCN(CC)Cc1c(O)ccc2c(=O)c(Oc3ccccc3OC)coc12`: the concentration at half-maximal activity (AC50) is 7.94 µM (active).
Same read-out and setting: the same measure for `C[n+]1ccc(/C=C/c2ccc(Br)cc2)cc1`: “inactive”.
For the molecule `CN(Cc1ccco1)c1cc(-c2cccc(NS(C)(=O)=O)c2)ncn1`, the activity, negative = inhibition is -0.0487% [at 2.29 µM].
For the molecule `CC(C)c1ccc2nc3sc(C(=O)N4CCc5ccccc5C4)c(N)c3cc2c1`, the AC50 is 4.47 µM (active).
Regarding `C[C@H](CCC(=O)NCC(=O)O)[C@H]1CC[C@H]2[C@H]3[C@@H](C[C@@H](O)[C@]12C)[C@]1(C)CC[C@H](O)C[C@@H]1C[C@@H]3O`, the activity, negative = inhibition is -14.1% [at 25.6 µM].
Regarding `C#CCCCO/N=C1/C[C@@H](O)[C@@H](O)[C@@H]2[C@@H]3C(=O)N(C[C@@H]4CCCO4)C(=O)[C@H]3CC[C@@H]12`, the activity, negative = inhibition is 16.1% [at 11.4 µM].
Same read-out and setting: with `c1cncc(-c2ccc3ncnc(NC4CCNCC4)c3c2)c1` the figure was 12.8% [at 2.29 µM]; with `c1csc(CNc2cc(-c3ccoc3)ncn2)c1`, -7.77% [at 2.29 µM].
In the case of `COC(=O)CNC(=O)/C=C/c1ccc(OC)cc1`, the AC50 result was “inactive”.
As for `COC(=O)N1CCC[C@@]2(CCN(c3ncccn3)C2)C1`, the AC50 result is “inactive”.
Still for that read-out and setting: the same measure for `O=C(Nc1nnc(COc2ccc(Cl)cc2)s1)c1ccc([N+](=O)[O-])cc1`: “inactive”.
Still for that read-out and setting: the same measure for `CCN(CC)C(=O)N1CCN(C)CC1`: “inactive”; for `O=c1c(-c2cc(F)cc(F)c2)nc2cncnc2n1Cc1ccccc1Cl`: 3.98 µM (active).
For `COc1cc2nc(N3CCN(C(=O)c4ccco4)CC3)nc(N)c2cc1OC`, the activity, negative = inhibition is 15.7% [at 25.6 µM].
`CCN1C(=O)[C@H]2[C@H]3[C@H](O)[C@H](O)C/C(=N/NC(=O)OCc4ccccc4)[C@@H]3CC[C@@H]2C1=O`: the activity, negative = inhibition was -4.03% [at 11.4 µM].
In the case of `CCCCN(C(=O)Nc1ccc(OCC)cc1)C1CCN(C(C)=O)CC1`, the AC50 entry was “inactive”.
Same read-out and setting: with `COc1ccc2nc(N3C(=O)CC(Cc4ccc(Cl)cc4)C3=O)sc2c1` (configuration not stated) the figure was 12.6 µM (active).
For the molecule `Cc1noc(C)c1-c1cc(NCc2ccccc2)ncn1`, the activity, negative = inhibition was 24.9% [at 2.29 µM].
For `Cc1cccc(NC(=O)c2cc(N3C(=O)CCC3=O)ccc2Cl)n1`, the AC50 result was “inactive”.
The same measure, in the same setting: with `CCC/C=C(\CCC)C(NS(=O)(=O)c1cccc2cccnc12)c1ccc(C(=O)OC)cc1` (configuration not stated) the figure was 1.58 µM (active).
As for `CCCCOc1ccc(C(=O)N/C(=C\c2ccc(OC)cc2)C(=O)OCc2ccco2)cc1`, the AC50 was 2.82 µM (active).
Turning to `CC(=O)COc1ccc2c(C)c(C)c(=O)oc2c1`, the concentration at half-maximal activity (AC50) is 22.4 µM (active).
For the molecule `O=C(O)NCC1CCCCC1` (tested in a mixture with another compound), the activity, negative = inhibition was -18.2% [at 11.4 µM].
In the case of `CC(C)(CN)CN`, the activity, negative = inhibition was 2.97% [at 11.4 µM].
Take `C=CCN1C(=CCO)[C@H]2C[C@H]3[C@@H]1CC[C@@]31c3ccccc3N3C=C4[C@@H]5N(/C=C/2[C@H]31)c1ccccc1[C@]51CC[C@H]2[C@H]1C[C@@H]4/C(=C/CO)N2CC=C`: the activity, negative = inhibition is 6.5% [at 25.6 µM].
In the case of `NC(=O)OCC(COC(N)=O)c1ccccc1`, the AC50 entry is “inactive”.
For the molecule `CC(C)CN(C)c1nc(N)c(C(=O)N=C(N)N)nc1Cl`, the AC50 entry is “inactive”.
As for `COc1ccc(COC(=O)N/N=C2/C[C@@H](O)[C@@H](O)[C@@H]3[C@@H]4C(=O)N(C(C)(C)C)C(=O)[C@H]4CC[C@@H]23)cc1`, the activity, negative = inhibition is -5.52% [at 11.4 µM].
Consider `CCOc1ccc(N(C(C)C(=O)NC(C)CC)S(C)(=O)=O)cc1` (configuration not stated), for which the AC50 was 5.62 µM (active).
For the molecule `Cc1ccc(CSc2nnc(-c3ccncc3)n2CC2CCCO2)cc1` (configuration not stated), the half-maximal activity concentration (AC50) was 15.8 µM (active).
Consider `CN(Cc1ccco1)c1ncnc2ccc(-c3ccccc3C#N)cc12`, for which the activity, negative = inhibition was -18.9% [at 2.29 µM].
`CC(C)c1cccc2nc3c(c(C(C)(C)C)c12)Cn1c-3cccc1=O`: the AC50 is 10 µM (active).
As for `O=C(Cc1cccc2ccccc12)N/N=C/c1ccc(Sc2nc3ccccc3s2)o1`, the AC50 is 0.282 µM (active).
As to `CNc1ncnc2ccc(-c3cccc(NS(C)(=O)=O)c3)cc12`, the activity, negative = inhibition was -18.3% [at 2.29 µM].
With `Cc1cccc(OCCCC(=O)Nc2ccc(N3CCCCC3)cc2)c1`, the AC50 result was “inactive”.
Still for that read-out and setting: the same measure for `CC(C)OC(=O)c1nnn(-c2nonc2N)c1CSc1ccccn1`: 1.58 µM (active); for `Cc1cc(N2CCN(c3nc4ccccc4s3)CC2)n2ncnc2n1`: “inactive”.
With `Nc1c(S(=O)(=O)O)cc(Nc2cccc(S(N)(=O)=O)c2)c2c1C(=O)c1ccccc1C2=O`, the half-maximal activity concentration (AC50) is 3.16 µM (active).
With `C=CC(C)(C)c1[nH]c2ccccc2c1C1=C(O)C(=O)C(c2c[nH]c3c(CC=C(C)C)cccc23)=C(O)C1=O`, the concentration at half-maximal activity (AC50) is 7.94 µM (active).
On the same count and under the same terms, the same measure for `CS(=O)(=O)N1CCC2(CC1)CN(c1ccncc1)C2`: 15.8 µM (active); for `Oc1cc2c(c(Cl)c1O)CCNC[C@H]2c1ccccc1`: “inactive”; for `CCOC(=O)C1(S(=O)(=O)c2ccc(Cl)cc2)CCN(Cc2ccc(Cl)cc2)CC1`: 3.55 µM (active).
Still for that read-out and setting: with `CCCC(=O)Nc1nc(C(=O)OCC)cs1` the entry was “inactive”.
Consider `COc1cc(NC(=O)Cc2c(C(=O)O)[nH]c3ccccc23)cc(OC)c1OC`, for which the AC50 is 12.6 µM (active).
In the case of `NCCNC(=O)c1ccc(Cl)cc1`, the AC50 result was “inactive”.
For `CCS(=O)(=O)c1ccc(C(=O)Nc2ccccc2)c(Cl)c1Cl`, the AC50 is 10 µM (active).
Regarding `COc1ccc2cc3[n+](cc2c1OC)CCc1cc2c(cc1-3)OCO2`, the AC50 result is “inactive”.
With `Cc1ccc(OC(=O)c2ccc(N3CCOCC3)c([N+](=O)[O-])c2)cc1`, the concentration at half-maximal activity (AC50) was 14.1 µM (active).
Still for that read-out and setting: the same measure for `Cc1cc(C)nc(NS(=O)(=O)c2ccc(N)cc2)n1`: “inactive”.
In the case of `N[C@H](C(=O)O)C1[C@H](C(=O)O)[C@H]1C(=O)O` (some centres not stated), the AC50 entry is “inactive”.
On the same count and under the same terms, with `Cc1ccccc1C1C(C#N)=C2N=C(N)c3c(sc4c3CCCCC4)N2C2=C1C(=O)CC(C)(C)C2` (configuration not stated) the figure was 3.55 µM (active); with `COc1ccc(-c2nc3c([nH]2)c(=O)n(C)c(=O)n3C)c(OC)c1`, “inactive”.
Consider `C/C(=N\N1CCN(C2c3ccccc3-c3ccccc32)CC1)c1ccncc1`, for which the concentration at half-maximal activity (AC50) was 2.24 µM (active).
For the molecule `CC1(C)CC(=O)c2cn3ncnc3nc2C1`, the AC50 entry was “inactive”.
The same measure, in the same setting: the same measure for `Fc1ccccc1NC(=S)NCCc1ccccc1`: 7.94 µM (active); for `COc1cccc(Nc2ncc3nc(-c4cccs4)c(=O)n(Cc4cccs4)c3n2)c1`: “inactive”.
As to `O=C(Cn1ccc(=O)[nH]c1=O)Nc1ccc(C(=O)O)c(O)c1`, the activity, negative = inhibition was -4.1% [at 11.4 µM].
For the molecule `CCOC(=O)N/N=C/c1ccc(C)o1`, the AC50 result is “inactive”.
Take `CN1CCC(=C2c3ccccc3CC(=O)c3sccc32)CC1`: the AC50 result is “inactive”.
With `CCc1cc2c(=O)c(-c3nc4ccccc4n3C)c(C)oc2c(CN(CC)CC)c1O`, the half-maximal activity concentration (AC50) is 14.1 µM (active).
For the molecule `CCc1nc(SCC(=O)NCCc2ccccc2)c2oc3ccccc3c2n1`, the AC50 was 1.12 µM (active).
The same measure, in the same setting: with `N[C@H](C(=O)O)[C@@H]1[C@@H](C(=O)O)C1(F)F` the entry was “inactive”.
For the molecule `COC(=O)C1CCN(CC(=O)Nc2sc3c(c2C#N)CCC3)CC1`, the AC50 is 5.62 µM (active).
